Results filed as inconclusive are left out. The source made the active and inactive calls.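 Rule for the calls, unless noted: active = viability at or under a set limit in both replicates, limit being median viability minus 3 SD (cut at about 48% in these data, passing the limit was not always enough); inconclusive = at or under the limit in just one replicate; inactive = at or above the limit in both replicates.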
What was measured:
[1] = Her2 expression decrease, cell viability multiplex – SKBR3 breast tumor cells, AlphaScreen, ATP viability, primary screen (AID 461;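 active = Her2 level under about 52% in both replicate screens, with viability over 70% of control, limit read from the data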;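 for Her2 level: lower value means less Her2 protein in the cells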;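 for viability: percent of carrier control wells set as 100% viability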); conditions: SKBR3 Her2 protein level, 18-24 h, measured here: SKBR3 viability, ATP luminescence, at 10 µM
[2] = molecular target: Receptor tyrosine-protein kinase erbB-2 (Homo sapiens) (UniProt P04626); assay: as above; conditions: 18-24 h, at 10 µM, stronger effect = lower value
Chain of Receptor tyrosine-protein kinase erbB-2 (Homo sapiens) (P04626 whole entry, looked up): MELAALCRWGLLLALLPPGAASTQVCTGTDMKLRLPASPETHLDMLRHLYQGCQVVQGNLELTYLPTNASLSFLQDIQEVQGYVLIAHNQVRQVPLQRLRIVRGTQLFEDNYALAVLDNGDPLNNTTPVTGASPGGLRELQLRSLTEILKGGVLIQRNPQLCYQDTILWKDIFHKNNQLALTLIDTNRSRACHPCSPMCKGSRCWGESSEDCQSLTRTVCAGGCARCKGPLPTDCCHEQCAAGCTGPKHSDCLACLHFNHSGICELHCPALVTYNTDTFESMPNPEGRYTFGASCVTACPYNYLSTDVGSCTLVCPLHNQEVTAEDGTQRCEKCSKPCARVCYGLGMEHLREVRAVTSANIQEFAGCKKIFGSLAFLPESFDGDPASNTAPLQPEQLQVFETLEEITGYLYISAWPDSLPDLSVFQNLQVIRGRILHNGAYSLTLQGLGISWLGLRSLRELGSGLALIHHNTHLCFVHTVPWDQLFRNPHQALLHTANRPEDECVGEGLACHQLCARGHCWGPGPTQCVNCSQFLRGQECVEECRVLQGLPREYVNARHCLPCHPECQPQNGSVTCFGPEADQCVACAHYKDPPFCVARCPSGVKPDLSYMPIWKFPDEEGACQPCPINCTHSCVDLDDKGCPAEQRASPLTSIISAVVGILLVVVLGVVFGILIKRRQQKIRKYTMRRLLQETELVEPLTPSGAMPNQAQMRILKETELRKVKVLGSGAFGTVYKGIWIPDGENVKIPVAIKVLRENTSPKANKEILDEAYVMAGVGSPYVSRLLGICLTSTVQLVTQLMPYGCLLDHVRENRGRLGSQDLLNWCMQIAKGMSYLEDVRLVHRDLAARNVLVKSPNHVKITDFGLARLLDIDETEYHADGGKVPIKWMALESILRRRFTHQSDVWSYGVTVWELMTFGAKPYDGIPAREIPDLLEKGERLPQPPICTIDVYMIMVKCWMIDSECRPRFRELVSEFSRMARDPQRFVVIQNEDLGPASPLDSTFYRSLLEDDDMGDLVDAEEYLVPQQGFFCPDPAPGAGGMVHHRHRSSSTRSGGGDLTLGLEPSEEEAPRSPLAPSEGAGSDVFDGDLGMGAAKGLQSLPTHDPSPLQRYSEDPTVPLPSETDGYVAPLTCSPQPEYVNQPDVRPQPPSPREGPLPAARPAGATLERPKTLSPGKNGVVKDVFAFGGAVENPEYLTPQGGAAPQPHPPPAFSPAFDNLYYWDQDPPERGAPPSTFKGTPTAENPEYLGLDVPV

[3] = reduced viability of SK-BR-3 breast cancer cells – cell-based, 24 h, human, pilot screen (AID 572;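 active = viability at or below 10% of carrier control in both of two separate runs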;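 note: compound exposure lasted between 18 and 24 h rather than exactly 24 h; 100% = carrier-treated control wells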); conditions: SK-BR-3 viability, CellTiter-Glo luminescence, at 10 µM, stronger effect = lower value
[4] = HUVEC growth inhibition – cell-based, human, primary screen (AID 575;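 active = viability at or below 30% in both replicate assays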;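 note: 100% = median of untreated cell wells with 0.1% DMSO on each plate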); conditions: HUVEC proliferation, CellTiter-Glo luminescence, 72 h; at 10 µM; stronger effect = lower value
[5] = H69AR cell proliferation blockers – human, duplicate replicates, primary screen (AID 580); conditions: H69AR lung tumor cells viability, ATP luminescence, 72 h; at 10 µM; stronger effect = lower value;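 note: 100% = mean luminescence of untreated wells and 0% = no signal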
[6] = MRP1 drug-resistance reversers in H69AR cells – cell-based, doxorubicin co-treatment, pilot screen (AID 601;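 active = viability loss from added drug above about 55%, and viability with drug at most 40%, in both replicates, limit read from the data, passing the limit was not always enough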); conditions: CellTiter-Glo, 72 h, at 10 µM; for differential viability (reversal): stronger effect = higher value
[7] = yeast transport mutant growth inhibition pilot in 384-well plates, post-Golgi transport modulator project (AID 636; in the data active = inhibition above about 31%); conditions: absorbance 615 nm, about 18 h, stronger effect = higher value
[8] = growth suppression of yeast trafficking mutant, preliminary HTS, modulators of trafficking downstream of Golgi apparatus project, 1536-format plate, OD 615 nm (AID 637; in the data active = inhibition above about 30%); conditions: yeast transport mutant growth, absorbance 615 nm, 18 h; stronger effect = higher value
[9] = S. cerevisiae growth inhibition in permissive medium (OD615), pilot counter-assay for S. cerevisiae lifespan shortening project, permissive growth control (AID 705;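 active = growth inhibition above 25% in both replicates, a cutoff set 3 SD above the mean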); conditions: OD615, 24 h, at 10 µM, stronger effect = higher value
[10] = S. cerevisiae growth inhibition in restrictive medium, OD615, pilot screen, restrictive growth control, yeast lifespan reduction project (AID 706;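 active = growth inhibition above a set limit, 3 SD over mean compound inhibition, in both replicates, cut at about 43% in these data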;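 note: modified DeaD lifespan yeast strain shifted to restrictive glucose medium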); conditions: OD615, 48 h, at 10 µM, stronger effect = higher value
[11] = doxorubicin toxicity protection in MRP-1 cells – H69AR cells, CellTiter-Glo, duplicate, MRP-1 activator project, pilot screen (AID 807;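 active = viability increase at or above a cutoff of the median across tested compounds plus 3 SD, cut at about 8.5% in these data, passing the limit was not always enough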;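 note: compound pretreatment 18-22 h then 72 h combined with doxorubicin; 0% = doxorubicin alone and 100% = vehicle without doxorubicin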); conditions: H69AR viability with doxorubicin, CellTiter-Glo luminescence; at 10 µM; stronger effect = higher value
[12] = viability of HCT116 without oncogenic beta-catenin – human colon tumor cells, pilot screen (AID 823;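 active = cell viability at or below a set limit in both duplicate runs, the limit being the all-compound median minus 4 SD, cut at about 23% in these data, passing the limit was not always enough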;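 note: 0% = wells killed by 20 µM Hyamine and 100% = untreated DMSO cell wells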); conditions: HCT116 beta-catenin knockout viability, CellTiter-Glo, 60 h; at 10 µM; stronger effect = lower value
[13] = viability of PTEN-null HCT116 cells – cell-based, HCT116 clonal line, CellTiter-Glo, pilot screen (AID 824;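 active = viability at or below 27.92% in each of two runs, the all-compound median minus 4 SD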;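 note: 0% = 20 µM Hyamine control and 100% = vehicle cell control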); conditions: HCT116 PTEN-deleted viability, 60 h, at 10 µM, stronger effect = lower value
[14] = RAM pathway blockade in budding yeast – dse1pr::URA3 reporter, 5-FOA selection, pilot screen (AID 869;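 active = inhibition over a set limit, the all-compound mean plus 3 SD, in both replicate runs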;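 note: 0% = DMSO wells with no growth and 100% = 10 µM 1-NA-PP1 with full growth; RAM network block rescues cells from 5-FOA so hits raise OD615 growth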); conditions: S. cerevisiae dse1pr::URA3 5-FOA growth, OD615, 2 d; at 10 µM; stronger effect = higher value; strain carries analog-sensitive mutant Cbk1 kinase
[15] = RAM signaling pathway blockade in yeast – S. cerevisiae, Pdr1DBD-CYC8 efflux-inhibited sensitized strain, primary screen (AID 1298;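 active = RAM network inhibition above 8.4% in each of two replicates, 3 SD over the compound average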;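 note: 0% = DMSO untreated cells without growth and 100% = 10 µM 1-NA-PP1 full growth; higher means more yeast growth rescued from 5-FOA killing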); conditions: S. cerevisiae cbk1-as DSE1-URA3 strain, 5-FOA growth OD615, 2 d; at 50 µM; stronger effect = higher value
[16] = H69AR cells + 2 uM doxorubicin, measured here: viability with 2 uM doxorubicin, stronger effect = lower value
[17] = H69AR cells, compound alone cytotoxicity

| SMILES | viability [1] | Her2 level [2] | viability [3] | viability [4] | viability [5] | differential viability (reversal) ([6]; H69AR cells + 2 uM doxorubicin) | viability [6, 16] | viability [6, 17] | inhibition [7] | inhibition [8] | growth inhibition [9] | growth inhibition [10] | viability increase [11] | viability [12] | viability [13] | inhibition [14] | RAM network inhibition [15] |
| --- | --- | --- | --- | --- | --- | --- | --- | --- | --- | --- | --- | --- | --- | --- | --- | --- | --- |
| CN1CCN(C(=O)c2ccc(CS(=O)(=O)c3c(Cl)cccc3Cl)o2)CC1 | 98.5% | 88.5% (inactive) | 98.5% (inactive) | 97.4% (inactive) | 94.3% (inactive) | 8.46% (inactive) | 85.8% | 94.3% | -2% (inactive) | -2.46% (inactive) | -7.05% (inactive) | -12% (inactive) | 0.72% (inactive) | 103% (inactive) | 96% (inactive) | 1.41% (inactive) | 0.22% (inactive) |
| CCOC(=O)C(CC)Sc1ncnc2nc[nH]c12 (stereo not given) | 104% | 106% (inactive) | 104% (inactive) | 103% (inactive) | 101% (inactive) | 13% (inactive) | 88.2% | 101% | 0.13% (inactive) | -7.27% (inactive) | -11% (inactive) | -11.7% (inactive) | -1.92% (inactive) | 97.5% (inactive) | 91.9% (inactive) | 1.79% (inactive) | 2.41% (inactive) |
| O=C(c1cnc2n(c1=O)CCS2)N(C1CCCCC1)C1CCCCC1 | 87% | 84% (inactive) | 87% (inactive) | 106% (inactive) | 102% (inactive) | 5.03% (inactive) | 97.4% | 102% | -4.53% (inactive) | -1% (inactive) | 2.67% (inactive) | -18.9% (inactive) | -2.34% (inactive) | 101% (inactive) | 92.3% (inactive) | 1.71% (inactive) | 2.61% (inactive) |
| Cc1ccc(-c2cc(C(F)(F)F)n3nc(C(=O)N4CCCC4)cc3n2)cc1 | 101% | 84.5% (inactive) | 101% (inactive) | 108% (inactive) | 111% (inactive) | 11.3% (inactive) | 100% | 111% | -0.68% (inactive) | 3.65% (inactive) | -13.3% (inactive) | 1.45% (inactive) | -2.2% (inactive) | 96.9% (inactive) | 89% (inactive) | 1.95% (inactive) | 4.14% (inactive) |
| CN1CCc2c(sc3c2C(=O)NC(c2cccc(OC(=O)c4cccs4)c2)N3)C1 (stereo not given) | 81.5% | 78.5% (inactive) | 81.5% (inactive) | 68% (inactive) | 85.6% (inactive) | -8.95% (inactive) | 94.6% | 85.6% | -5.07% (inactive) | 7.5% (inactive) | 8.64% (inactive) | 11.5% (inactive) | -4.85% (inactive) | 96.3% (inactive) | 93.8% (inactive) | 0.215% (inactive) | 4.47% (inactive) |
| COc1ccc(C2CC(c3cccc(C)c3)n3ncnc3N2)cc1 (stereo not given) | 87.5% | 89% (inactive) | 87.5% (inactive) | 88.8% (inactive) | 91.4% (inactive) | -5.74% (inactive) | 97.2% | 91.4% | 5.6% (inactive) | -9.02% (inactive) | 1.04% (inactive) | 5.56% (inactive) | -1.57% (inactive) | 100% (inactive) | 86.1% (inactive) | 0.22% (inactive) | -0.53% (inactive) |
| O=c1oc2c3c4c(cc2s1)CCCN4CCC3 | 89% | 86% (inactive) | 89% (inactive) | 101% (inactive) | 95.6% (inactive) | 4.35% (inactive) | 91.2% | 95.6% | -4.42% (inactive) | -2% (inactive) | 2.12% (inactive) | -7.54% (inactive) | -3.91% (inactive) | 101% (inactive) | 97.1% (inactive) | 1.76% (inactive) | 6.79% (inactive) |
| COc1ccc(N(CC(=O)Nc2ccc3c(c2)OCCO3)S(=O)(=O)c2cccnc2)cc1 | 91% | 108% (inactive) | 91% (inactive) | 104% (inactive) | 92.5% (inactive) | 4.99% (inactive) | 87.5% | 92.5% | -5.13% (inactive) | -3.83% (inactive) | -10.3% (inactive) | 0.75% (inactive) | -2.05% (inactive) | 102% (inactive) | 99.7% (inactive) | 1.63% (inactive) | 4.76% (inactive) |
| O=C(CSc1nnc2ccccn12)c1ccccc1 | 99% | 88% (inactive) | 99% (inactive) | 88.8% (inactive) | 94.5% (inactive) | 14.1% (inactive) | 80.3% | 94.5% | -4.27% (inactive) | -3.44% (inactive) | -13.8% (inactive) | -10.6% (inactive) | 0.47% (inactive) | 109% (inactive) | 102% (inactive) | 1.23% (inactive) | 2.3% (inactive) |
| COC(=O)C1=C(C)NC2=C(C(=O)CCC2)C1c1coc2ccccc2c1=O (stereo not given) | 91% | 81% (inactive) | 91% (inactive) | 97.7% (inactive) | 93% (inactive) | 2.12% (inactive) | 90.9% | 93% | -3.97% (inactive) | -1.5% (inactive) | -7.39% (inactive) | 6.02% (inactive) | -4.25% (inactive) | 89.4% (inactive) | 90.1% (inactive) | 2.04% (inactive) | 1.39% (inactive) |
| CC(=O)OCCNc1cc(N2CCN(C)CC2)c2noc3c2c1C(=O)c1ccccc1-3 | 83% | 102% (inactive) | 83% (inactive) | 68.9% (inactive) | 66.9% (inactive) | -8.49% (inactive) | 75.4% | 66.9% | -1.54% (inactive) | 3.33% (inactive) | -7.97% (inactive) | -9.2% (inactive) | -6.89% (inactive) | 76.8% (inactive) | 73% (inactive) | 8.66% (active) | 12.4% (inactive) |
| CC(C)c1nnc(NC(=O)Cc2cccs2)s1 | 106% | 92% (inactive) | 106% (inactive) | 106% (inactive) | 96.7% (inactive) | 6.08% (inactive) | 90.6% | 96.7% | -2.53% (inactive) | 1.48% (inactive) | -2.5% (inactive) | -0.8% (inactive) | -0.07% (inactive) | 99.5% (inactive) | 94.8% (inactive) | 2.64% (inactive) | 0.83% (inactive) |
| COc1ccc(C2CC(c3ccc(Cl)cc3Cl)n3nc(N)nc3N2)cc1 (stereo not given) | 95% | 93.5% (inactive) | 95% (inactive) | 79.8% (inactive) | 90.4% (inactive) | -0.635% (inactive) | 91.1% | 90.4% | 0.64% (inactive) | 3.67% (inactive) | 7.35% (inactive) | 25.7% (inactive) | 3.63% (inactive) | 90.9% (inactive) | 91.3% (inactive) | 1.59% (inactive) | 4.26% (inactive) |
| Cc1nnc(SCC(=O)Nc2sc3c(c2C#N)CCCC3)[nH]c1=O | 95.5% | 91.5% (inactive) | 95.5% (inactive) | 88.3% (inactive) | 102% (inactive) | 4.41% (inactive) | 97.4% | 102% | -3.38% (inactive) | -4.83% (inactive) | 1.05% (inactive) | 10.9% (inactive) | -2.28% (inactive) | 103% (inactive) | 101% (inactive) | 0.455% (inactive) | 3.34% (inactive) |
| O=C(O)C1CC=CCC1C(=O)Nc1cccc(F)c1 (stereo not given) | 94% | 94% (inactive) | 94% (inactive) | 88.1% (inactive) | 87.1% (inactive) | -1.18% (inactive) | 88.3% | 87.1% | -2.99% (inactive) | -5.17% (inactive) | -1.99% (inactive) | -0.35% (inactive) | -0.78% (inactive) | 102% (inactive) | 100% (inactive) | 1.86% (inactive) | 1.15% (inactive) |
| CCOC(=O)N1CCC(Nc2ncnc3c2cnn3-c2ccc(C)cc2C)CC1 | 86% | 78.5% (inactive) | 86% (inactive) | 83.4% (inactive) | 72.7% (inactive) | 42.5% (inactive) | 30.2% | 72.7% | -4% (inactive) | 1.5% (inactive) | 5.81% (inactive) | -2.8% (inactive) | -6.54% (inactive) | 70.2% (inactive) | 67.4% (inactive) | 0.78% (inactive) | 1.71% (inactive) |
| Cc1c(-n2c(CN3C(=O)c4ccccc4C3=O)nc3ccccc3c2=O)c(=O)n(-c2ccccc2)n1C | 93.5% | 110% (inactive) | 93.5% (inactive) | 105% (inactive) | 101% (inactive) | 3.82% (inactive) | 97% | 101% | -1.76% (inactive) | 4.6% (inactive) | -2.33% (inactive) | 2.67% (inactive) | -1.08% (inactive) | 102% (inactive) | 99.6% (inactive) | 1.4% (inactive) | 5.4% (inactive) |
| Cc1cccc(C)c1OCc1nnc(SCC(=O)Nc2ccccc2F)o1 | 95.5% | 101% (inactive) | 95.5% (inactive) | 108% (inactive) | 83% (inactive) | -7.2% (inactive) | 90.2% | 83% | -5.2% (inactive) | -5.17% (inactive) | -12.4% (inactive) | -9.96% (inactive) | -1.03% (inactive) | 98.8% (inactive) | 98.1% (inactive) | 3.38% (inactive) | 3.85% (inactive) |
| CC(C)(C)SCCNC(=O)COc1ccccc1 | 112% | 88.5% (inactive) | 112% (inactive) | 88.4% (inactive) | 96.8% (inactive) | 11.8% (inactive) | 85% | 96.8% | -6.22% (inactive) | 4% (inactive) | -2.07% (inactive) | 4.92% (inactive) | 0.03% (inactive) | 95.7% (inactive) | 96.6% (inactive) | 1.81% (inactive) | 2.63% (inactive) |
| Cc1cccc(NC(=O)CS(=O)(=O)c2cn(C)c3ccccc23)c1 | 98% | 95.5% (inactive) | 98% (inactive) | 105% (inactive) | 90.6% (inactive) | -1.36% (inactive) | 92% | 90.6% | -3.47% (inactive) | -0.98% (inactive) | 1.62% (inactive) | -12% (inactive) | -3.05% (inactive) | 97.1% (inactive) | 92.6% (inactive) | 1.98% (inactive) | 4.28% (inactive) |
